PMK inhibit: S. pneumoniae PMK inhibition | purified PMK, PK/LDH-coupled NADH absorbance 340 nm | inhibition, % at 10 µM | 65,000 compounds, 0.49% hits;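 active = top-ranked compounds by inhibition in the single 10 µM screen, taking a fixed number of the strongest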;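 note: 0% = full reaction with DMSO carrier and 100% = background rate without enzyme reaction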
Spn MK inh: S. pneumoniae mevalonate kinase inhibition | inhibition, % at 10 µM | 65,000 compounds, 0.48% hits | AID 555 | purified MK, PK/LDH-coupled NADH absorbance 340 nm;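 active = ranked among the strongest by inhibition in the single 10 µM screen, a fixed top-ranked set picked for dose follow-up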
DPM-DC inhibit: inhibitors of Streptococcus pneumoniae diphosphomevalonate decarboxylase | purified DPM-DC, PK/LDH coupled NADH fluorescence | calls only at 10 µM | 65,000 compounds, 0.49% hits | AID 556;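 active = the 320 compounds with the highest percent inhibition in the single-dose primary screen, excluding strongly autofluorescent ones, cut at about 32% in these data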;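 note: kinetic rate of NADH fluorescence loss reporting ADP formed by the decarboxylase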
Autofluor 339: intrinsic fluorescence of library compounds, ex339/em460 – biochemical, MLSMR library, data from DPM-DC assay, artefact control, profiling panel; fluorescence fold increase at 10 µM; compound autofluorescence, ex339/em460 nm, NADH buffer; stronger effect = higher value; 1 = no-compound wells, NADH background; 65,000 compounds, 5.5% hits;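 active = at 10 µM, mean starting fluorescence two-fold or more over control wells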;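 note: signal is the first read of a kinetic run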
NADH coupling: inhibition of NAD/NADH coupling enzymes, library profiling; coupled PK/LDH NADH assays, four targets; IC50, µM (doses to about 10 µM), for the others: at the top dose inhibition; 65,000 compounds, 0.02% hits; AID 774;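 active = single-dose screening hits from any of four coupled enzyme assays that gave an IC50 when retested across doses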;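 note: the DPM-DC format reads NADH fluorescence rather than 340 nm absorbance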
Abs 340nm: compounds absorbing at 340 nm; 65,000 tested, under 10 active; fold change at 10 µM; compound absorbance at 340 nm, fold over control;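 active = at 10 µM dose, initial 340 nm absorbance at least 2 fold that of control wells; inactive = change under 2 fold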;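 note: initial absorbance extrapolated from kinetic A340 decline of NADH oxidation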
* = called active by the depositor; i = inactive; x = no result given; + = active, no number. In the library only some 6.5% were active in any assay of this set; here they are far more common.

SMILES | PMK inhibit | Spn MK inh | DPM-DC inhibit | Autofluor 339 | NADH coupling | Abs 340nm
CC(C)Cn1nc(NS(=O)(=O)c2ccccc2)c2cc3ccccc3nc21 | 0 | 2 | i | 1.2 | 1% | 1
Cc1ccn2cc(-c3ccc(S(=O)(=O)N4CCOCC4)cc3)nc2c1 | 10 | 5 | x | 2.2* | 8% | 1.1
O=C(NC1CCCC1)c1cnn2c(C(F)(F)F)cc(-c3ccco3)nc12 | 18 | 3 | i | 2.9* | 15% | 1.1
Cc1cc2cc(CN(CCCO)S(=O)(=O)c3cccc4nsnc34)c(=O)[nH]c2cc1C | 19 | 12 | i | 1.1 | 10% | 1.1
N#Cc1ccccc1NC(=O)c1ccc(-c2ccccc2Cl)o1 | 6 | 12 | i | 1.3 | 6% | 1.1
NC(=O)CSc1nc(-c2ccccc2Cl)ns1 | 22 | 4 | i | 1 | 9% | 0.99
CCCCCNC(=O)CCCCn1c(=O)[nH]c2cc(OCC)c(OCC)cc2c1=O | 6 | 9 | i | 2.1* | 5% | 1
Cc1cccc(N=c2oc3cc(O)ccc3cc2C(N)=O)c1 | 0 | 6 | i | 3.7* | 8% | 1.1
OC(COc1ccc2c(c1)OCO2)CN1CCc2ccccc2C1 (stereo not drawn) | 20 | 2 | i | 1 | 7% | 0.98
CCOC(=O)C1CCN(Cc2ccc(N(C)C)cc2)CC1 | 0 | 43* | i | 1.1 | 14% | 1.1
CC(C(=O)N1c2ccc(F)cc2CCC1C)N1C(=O)c2ccccc2C1=O (stereo not drawn) | 11 | 7 | i | 1 | 4% | 0.99
C=CCn1c(NC(=O)c2ccccc2Cl)c(C#N)c2nc3ccccc3nc21 | 11 | 6 | x | 3.8* | 9% | 1.1
Cc1c(C(=O)OCC(C)(C)CN(C)C)oc2ccccc12 | 6 | 9 | + | 0.9 | 5% | 1
Cc1ccc2nc3c(cc(C#N)c(=O)n3CC3CCCO3)c(=O)n2c1 (stereo not drawn) | 14 | 8 | x | 3.8* | 11% | 1.1
COc1ccc(Nc2oc(-c3cccs3)nc2C#N)cc1 | 2 | 0 | i | 1.9 | 9% | 1.1
COc1cc(NC(=O)c2ccco2)c(OC)cc1NC(=O)CCC(=O)Nc1cc(C)ccc1C | 8 | 7 | + | 2.7* | 37% | 1
COc1ccc2[nH]c(=O)c(CN(CC3CCCO3)C(=O)Nc3ccc(F)cc3)cc2c1 (stereo not drawn) | 4 | 9 | i | 2.3* | 4% | 1
O=c1c(-c2ccc(Cl)cc2)coc2c(CN3CCOCC3)c(O)ccc12 | 15 | 7 | x | 2.2* | 11% | 1.1
CCC(=O)N(Cc1ccco1)c1nc(-c2cc(OC)ccc2OC)cs1 | 5 | 5 | i | 1 | 4% | 1
CCOC(=O)CSC(C)C(=O)Nc1nnc(C(C)C)s1 (stereo not drawn) | 0 | 3 | i | 1.1 | 1% | 1
CC1(C)Oc2ccc(NC(=O)C3COc4ccccc4O3)cc2O1 (stereo not drawn) | 10 | 5 | i | 1.1 | 5% | 1
O=C1CC(C(=O)Nc2nccs2)C(c2ccccc2)O1 (stereo not drawn) | 8 | 8 | i | 1 | 6% | 1
CCOc1ccc(OCC)c(NC(=O)CCn2c(=O)oc3ccccc32)c1 | 13 | 4 | i | 1.1 | 6% | 0.97
C=C(C)COc1ccc2c(C)c(CC(=O)OC)c(=O)oc2c1C | 0 | 2 | x | 3.8* | 1% | 1.1
CCN(CCCNS(=O)(=O)c1ccc2c(c1)CCN2C(C)=O)c1cccc(C)c1 | 5 | 5 | i | 1.1 | 3% | 1
SMILES | PMK inhibit | Spn MK inh | DPM-DC inhibit | Autofluor 339 | NADH coupling | Abs 340nm
CC1=NC(C(F)(F)F)(C(F)(F)F)C(C#N)=C(C)N1 | 5 | 0 | i | 1.1 | 2% | 1.1
COc1ccc(-c2cc(=O)oc3c(C)c(OCc4nn[nH]n4)ccc23)cc1 | 7 | 0 | i | 1.7 | 3% | 1.2
Cc1nn(-c2ccccc2)c2nc(-c3ccncc3)cc(C(=O)NCc3ccco3)c12 | 14 | 0 | i | 1.8 | 11% | 1.1
O=S(=O)(c1ccc(Oc2ccc(Br)cc2)cc1)N1CCOCC1 | 6 | 6 | i | 1.1 | 4% | 1.1
CN1C(=O)N2CN(C3CCCCC3)CN3C(=O)N(C)C1C23 (stereo not drawn) | 0 | 10 | i | 1.1 | 3% | 1
COc1ccc(CN2CCN(C(=O)CC(C)C)CC2)c(OC)c1OC | 1 | 53* | i | 1.1 | 18% | 1
CC(=O)Nc1ccc(S(=O)(=O)c2c(N)n(CCN3CCOCC3)c3nc4ccccc4nc23)cc1 | 0 | 8 | x | 2.3* | 4% | 1.1
O=C(Nc1ccc2nc(-c3ccco3)c(-c3ccco3)nc2c1)N1CCCCCC1 | 9 | 16 | + | 2.7* | 19% | 1.1
CCOc1ccc2nc(NCCNC(=O)Nc3ccccc3)c(C#N)cc2c1 | 14 | 8 | i | 1.7 | 10% | 1
Cc1ccc(C2C(C(=O)c3cc4ccccc4o3)=C(O)C(=O)N2CCCN(C)C)cc1 (stereo not drawn) | 1 | 0 | i | 1.1 | 0% | 1
CCOC(=O)c1cnn2c(N)c(C#N)nnc12 | 1 | 2 | i | 1.1 | 1% | 1
COc1ccccc1N=c1oc2cc(O)ccc2cc1C(N)=O | 11 | 5 | i | 3.6* | 15% | 1.1
CC(=O)N(CC1CCCO1)c1nnc(-c2cnccn2)s1 (stereo not drawn) | 0 | 0 | i | 1.5 | 0% | 1
Cc1cc(C)n(-c2nc3sc4c(c3c3nnc(SCC(N)=O)n23)CC(C)(C)OC4)n1 | 0 | 3 | i | 2.7* | 0% | 1.1
Cc1ccc2cc(CN(CCN3CCCC3)C(=O)Nc3ccccc3)c(=O)[nH]c2c1C | 6 | 0 | i | 1.3 | 2% | 1
CCOc1ccc2[nH]c(C)c(CN3CCCCC3)c(=O)c2c1 | 0 | 10 | i | 3* | 4% | 1.1
COC(=O)CNc1nc(-c2ccccc2F)nc2ccccc12 | 28* | 2 | i | 1.1 | 10% | 0.92
O=C(NCc1ccco1)c1cc2cc3ccc(Cl)cc3nc2o1 | 12 | 2 | i | 1.8 | 8% | 1
CCOc1ccc(-c2nnc(NC(=O)c3ccc(OCC(C)C)c(OC)c3)o2)cc1 | 14 | 0 | x | 4.9* | 7% | 1
Cc1ccc(S(=O)(=O)Cc2cn3cccnc3n2)cc1 | 8 | 1 | x | 3.7* | 5% | 1.1
Cc1ccccc1CS(=O)(=O)CCC(=O)N1CCN(c2ccc(N3CCOCC3)nn2)CC1 | 14 | 2 | x | 3.4* | 5% | 0.98
O=C(NCc1ccccc1F)C1CCCN1C(=O)NCc1ccccc1 (stereo not drawn) | 15 | 6 | i | 1 | 7% | 1
O=C(COC(=O)CCC(=O)Nc1nccs1)NCc1ccco1 | 15 | 14 | i | 1.1 | 10% | 0.99
